Assay results: PubChem BioAssay (NCI)
This is part of a sample that, as a whole, favours compounds with a hit. Of some 83,000 tested, about 20% had one in any assay.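 Note: values are percent growth. 100 is the growth of untreated cells, values between 100 and 0 indicate rising inhibition; between -100 and 0 indicates cell death.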 Active and inactive are the calls of the source. Rule for the calls: active = growth percent below 10; inactive = the rest.

Test system: MDA-MB-468 breast
Assay: NCI-60 one-dose screen, 48 h (100 = growth as untreated, 0 = no growth, -100 = all killed)
Conditions: 10 µM unless noted

Structure (SMILES)	growth
COc1ccc(-n2c(COc3ccc(F)cc3)n[nH]c2=S)cc1	103% (inactive)
CC1(C)CC[C@]2(C(=O)O)CC[C@]3(C)C(=CC[C@@H]4[C@@]5(C)C/C(=C/c6ccco6)C(=O)C(C)(C)[C@@H]5CC[C@]43C)[C@@H]2C1	-3.74% [100 µM] (active)
CCN(CC)CCCCCCNc1ccnc2cc(Cl)ccc12	61.1% (inactive)
